Measured values taken from PubChem BioAssay AID588850 (Sanford-Burnham Center for Chemical Genomics, 2011).
Values joined by “and” are separate entries in the source; they are usually repeats but may differ in a detail not shown here. Equal values may be shown once. About 3,100 (0.86%) of roughly 360,000 compounds were called active.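 Rule for the calls: active = at least 50% inhibition at 5 µM, scaled per plate between neutral and stimulator controls; inactive = the rest.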 The sample as a whole holds a higher share of actives than the screen did.

test: inhibitors of PAF-induced NF-kB signaling, primary screen, cell-based, GFP fluorescence, uHTS (AID 588850); details: KKLEB NF-kB-GFP reporter, GFP fluorescence overnight, at 5 µM, active compounds read high;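 note: PAF is a Pseudomonas aeruginosa culture filtrate used as stimulus; plate controls were PAF-stimulated DMSO wells for no effect and unstimulated DMSO wells for full effect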

inhibition, inactive:
CCCCc1nc2ccc(F)cc2cc1C -14.3%, Cc1ccc(C(=O)N/C(=C\c2cccs2)C(=O)NCCc2ccccn2)cc1C 5.1%, CCN(CC)C(=O)N1CCN(C(=O)c2ccc(C)cn2)CC1 7.5%, CC(C(=O)N1CCOCC1)N1c2cccc3cccc(c23)S1(=O)=O (configuration not stated) 4.3%, COc1ccc(/C=C/c2nnc(NC(=O)C(C)C)s2)cc1 17.7%, S=c1[nH]nc(-c2ccco2)n1/N=C/c1ccc(Br)s1 5.5%, Cc1ccc(C2(C)NC(=O)N(CC(=O)Nc3ccccc3C(=O)N3CCCCC3)C2=O)cc1 (configuration not stated) -4.5%, COC(=O)C1CCN(C(=O)COC(=O)c2cc(S(=O)(=O)N3CCOCC3)ccc2C)CC1 5.9%, COC1(C2=NCCN2)COc2ccccc2O1 (configuration not stated) 9.5%, Nc1[nH][nH]c(=O)c1N=Nc1ccc2c(c1)OCO2 -6.6%, CCOC(=O)C(=Cc1ccccc1OC)C(=O)OCC 26.4%, O=C(c1c(F)cccc1F)N1CCN(c2ncc(Br)cn2)CC1 -1.3%, Oc1cccc2cc(-c3ccncc3)cnc12 13.6%, COc1ccc(Cl)cc1NS(=O)(=O)c1cccc(C(=O)NCC2CCCO2)c1 (configuration not stated) -16.2%, CN1OC[C@@H]2CN(C(=O)c3ccc(-c4ccccc4)cc3)[C@H](c3ccc(-c4cccc(F)c4)cc3)C[C@@H]21 -13%, Cc1cc(C)c(-c2csc(NC(=O)CCCc3nc4ccccc4c(=O)[nH]3)n2)c(C)c1 -12.5%, COc1ccc(C(C(=O)NC2CCCCC2)N(C(=O)CCl)c2ccccc2Cl)cc1 (configuration not stated) -13.3%, CN(C(=O)CC1C(=O)NCCN1Cc1ccc2ccccc2c1)C1CCOCC1 (configuration not stated) 15.4%, Cc1ccc(CC(=O)Nc2cccc(C#N)c2)cc1 -4.9%, C=CCn1c(SCC(=O)c2ccc(Br)cc2)nnc1C(C)NC(=O)Cc1ccc(OC)cc1 (configuration not stated) -6.2%, COCOCCn1cc(CN2CCS(=O)(=O)N(Cc3ccc(-c4ccccc4)cc3)C(CC(C)C)C2=O)nn1 (configuration not stated) 23.5%, OC[C@@H]1CN(C2CCCC2)C[C@H](n2cnc3c(NC4CCC4)ncnc32)O1 6.2%, O=C(Nc1ccc(F)c([N+](=O)[O-])c1)C1CCCO1 (configuration not stated) 4.8%, CC(C(=O)N1CCc2ccccc21)N(C)CC(=O)Nc1ccc(F)cc1 (configuration not stated) -12%, O=C(c1cnn(-c2ccc(Cl)cc2)c1)c1ccccc1O -14.6%, CCn1c(SCC(=O)NC2CC2)nnc1-c1ccccc1OC -0.4%, Nc1ccc(S(=O)(=O)Nc2nccc(/C=C/c3ccc(Br)s3)n2)cc1 14.6%, C#C[C@]1(O)CC[C@H]2[C@@H]3CCC4=CC(=O)CC[C@@H]4[C@H]3CC[C@@]21CC 3.1% and 6.1%, Cc1ccc(NC(=O)[C@H](Cc2ccccc2)NC(=O)CC[C@H]2O[C@@H](n3ccc(=O)[nH]c3=O)[C@H](O)[C@@H]2O)cc1C -33.7%, Cc1cc(=O)c2ccc(NC(=O)c3ccccc3)cc2[nH]1 3.1%, OCCNCCOc1ccc(Cl)c(Cl)c1 -8.5%, CC1C(=O)N(Cc2cn(Cc3ccco3)nn2)CCS(=O)(=O)N1Cc1ccc(-c2cccc(CO)c2)cc1 (configuration not stated) 3.2%, CCCCn1c(N)c(N(CC(C)C)C(=O)c2ccc(-n3c(C)ccc3C)cc2)c(=O)[nH]c1=O 14.1%, CC1CCCC(NC(=O)COC(=O)c2ccccc2C(=O)N(C)C2CCCCC2)C1C (configuration not stated) 17.7%, Cc1nc(N2CCN(c3ccccn3)CC2)c2c(C)c(C(=O)Nc3ccc(F)c(Cl)c3)sc2n1 36.8%, CNC[C@H]1Oc2c(NC(=O)C3CCCCC3)cccc2C(=O)N([C@H](C)CO)C[C@@H]1C 12.4%, CCN(Cc1ccccc1)C(=O)CCS(=O)(=O)c1ccc2c(c1)oc(=O)n2C -2.4%, C=CCNC(=O)c1ccc2c3n(nc2c1)-c1ccc(C)cc1CO3 -75.6%, Cc1ccc([C@H]2C[C@H](O)[C@@H](n3cc(COC(=O)c4ccccc4)nn3)CN2C(=O)C2CCCCC2)cc1 1.3%, CC(=O)c1cccc(-c2ccc(CN3C(CC(C)C)C(=O)N(Cc4cn(CC5CCCCC5)nn4)CCS3(=O)=O)cc2)c1 (configuration not stated) 13.4%, CCN(CC)CCn1c(/N=C/c2cc(Br)ccc2O)nc2ccccc21 2.3%, CCN1CCC2(CCN(Cc3cn[nH]c3-c3ccc(OC)c(F)c3)C2)C1 (configuration not stated) 11%, COc1cccc(CC(=NO)c2cccc(OC)c2)c1 11.3%, CC(=O)c1cccc(NC(=S)N2CCN(S(C)(=O)=O)CC2)c1 -11.2%, COc1cccc(N(C(=O)c2snc(C(N)=O)c2N)C(C(=O)NCC2CCCO2)c2c[nH]c3ccccc23)c1 (configuration not stated) -0.6%

inhibition, active:
NC(=O)c1sc2nc3c(c(-c4ccccc4)c2c1N)CCC3 78.3%, O=C(/C=C/c1ccc(Cl)c([N+](=O)[O-])c1)c1ccc(O)cc1 66.4%, CC(=O)OC(C)C[N+](C)(C)C (configuration not stated) 80.7%, Cc1cc2nc(-c3ccco3)c(Cc3cccc(F)c3)n2c(C)c1Br 62.5%, Cc1ccc(CCC(=O)Nc2ncc(Cc3cc(Cl)ccc3Cl)s2)o1 64%, COc1ccc2[nH]c(=O)c(CN(Cc3cccnc3)S(=O)(=O)c3ccccc3F)cc2c1 82.1%, C[C@@H]1C[C@@H]2O[C@H]2/C=C\C=C\C(=O)Cc2c(Cl)c(O)cc(O)c2C(=O)O1 60.3%, CC(C)n1cnc2c(Nc3cccc(Cl)c3)nc(N(CCO)CCCO)nc21 72.6%, Cc1cccc(NC(=O)c2nc(S(=O)(=O)Cc3ccccc3)ncc2Cl)c1 89.1%, S=C(NN=Cc1ccccn1)Nc1ccccn1 73.7%, O=C(CCl)N(Cc1cccc([N+](=O)[O-])c1)c1cccc(Cl)c1 90.5%, CC(C)OC(=O)c1ccc(NCc2cc(O)ccc2O)cc1Cl 86.3%
